The panel holds about 83,000 compounds, 20% with a hit somewhere; the sample as a whole holds those more often.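 Percent growth is the endpoint: 0 to 100 indicates growth inhibition (40 means 60% inhibition), 0 means no net growth, and negative values indicate cell death.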 A number with no mark means an inactive call. The source made the active and inactive calls. The calls were made as follows: active = growth percent below 10; inactive = the rest.
system: T-47D breast; assay: NCI-60 one-dose screen, 48 h (100 = growth as untreated, 0 = no growth, -100 = all killed); details: 10 µM unless noted

Row | Structure (SMILES) | growth
1 | COc1cc(-c2nccc3[nH]c(-c4ccc5cc[nH]c5c4)nc23)cc(OC)c1OC | 30.5%
2 | COc1ccc(/C=C/C(=O)c2cccc(OCCCCOc3cccc(C(=O)/C=C/c4ccc(OC)c(OC)c4)c3)c2)cc1OC | 43.3%
3 | CC(C)COc1nc2c(c(=O)n(C)c(=O)n2C)n1C | 88.6%
4 | NC(=O)c1c(NC(=O)c2ccc3ccccc3c2)sc2c1CCC(=O)C2 | 33.4%
5 | C=C1C(=O)O[C@H]2[C@H]1CC/C(COC(=O)NCc1ccc(Cn3c(=O)sn(CCCCC)c3=O)cc1)=C\CC[C@@]1(C)O[C@@H]21 | 0.543% (active)
6 | COc1cc(OC)c(/C=C/C(=O)c2c(OC)cccc2OC)c(OC)c1 | 30.1%
7 | COC1=CC(c2ccc[nH]2)=N/C1=C\c1[nH]c(C)c(C)c1CCC(=O)OCc1ccccc1 | 2.57% (active)
8 | CCCCCCCCCCC(CN(CC)CC)C(O)c1ccccc1 (centres undefined) | 3.27% (active)
9 | CCOC(=O)C1=C(c2ccccc2)N=C2SC=C(c3ccc(Cl)cc3)N2C1c1ccc(Br)cc1 (centres undefined) | 52.2%
10 | O=C(COc1ccc(-c2nc3cc(Cl)c(Cl)cc3[nH]2)cc1)N=Nc1c(O)[nH]c2ccc(Cl)cc12 | 56.8%
11 | Cn1ccc(=O)c(C(=O)Nc2nsc3ccc([N+](=O)[O-])cc23)c1 | 74.6%
12 | COC(=O)[C@]1(C)CCC[C@]2(C)[C@H]3C[C@H]4C(C(C)C)=C[C@]3(CC[C@H]21)[C@@H]1C(=O)CC[C@H](OCCC#N)[C@@H]14 | 66.4%
13 | O=c1c2ccccc2n2cnc3ccc(Cl)c1c32 | 54.4%
14 | Cc1cc(=O)n(C(=O)Nc2ccccc2Cl)c2cc(O)ccc12 | 97.1%
15 | Cn1cc(-c2nonc2-c2cn(C)c3ccccc23)c2ccccc21 | 33.4%
16 | COc1ccc(C(C)=O)cc1S(=O)(=O)Nc1c(N)nc(SC)[nH]c1=O | 116%
17 | O=C(/C=C(/C=C/c1ccc2[nH]ccc2c1)OB(F)F)/C=C/c1ccc2[nH]ccc2c1 | 6.23% (active)
18 | NC(=O)C(=O)c1ccccc1NC=O | 106%
19 | O=S(=O)(Nc1cc(F)cc(Cl)c1)c1ccc(-c2cnc(C3CC3)o2)cc1 | 31.7%
20 | COc1ccc(NC2=C(I)C(=O)c3ncccc3C2=O)cc1 | -32.7% (active)

Row | Structure (SMILES) | growth
21 | COc1cc2ncnc(Nc3ccc(F)c(Cl)c3)c2cc1OCC(=O)N1CCN(c2ccccc2)CC1 | 77.4%
22 | N#Cc1nc(-c2ccccc2)oc1S(=O)(=O)N1CCN(c2ccccc2)CC1 | 91.1%
23 | COc1ccc2cc1Oc1ccc(cc1)C[C@H]1c3c(cc4c(c3Oc3cc5c(cc3OC)CCN(C)[C@@H]5C2)OCO4)CCN1C | 115%
24 | Nc1cnc(C(=O)NNc2nc3cc(F)ccc3n3cccc23)cn1 | 35.5%
25 | Cc1ccc(-c2nc([P+](c3ccccc3)(c3ccccc3)c3ccccc3)c(S(=O)(=O)c3ccc(C)cc3)o2)cc1 | 18.6%
26 | Cc1cccc(/C=C/c2c(C(=O)/C=C/c3ccccc3)c(C)nc3ccccc23)c1 | -4.51% (active)
27 | Cc1c2cnccc2c(C)c2c1c1cc(C#N)ccc1n2C | -1.04% (active)
28 | COc1ccc(C(=O)/C=C/c2c(C(F)(F)F)nc3ccccn23)cc1OC | -10.7% (active)
29 | O=C1NC(=O)C(Cc2ccc(OCc3ccc(-c4ccc(Cl)cc4Cl)cc3)cc2)S1 (centres undefined) | 16.1%
30 | CSc1oc(C)nc1[P+](c1ccccc1)(c1ccccc1)c1ccccc1 | 8.57% (active)
31 | COc1cc2cc(NCc3cccc(Cl)c3)nc(C)c2cc1OC | 52.7%
32 | NS(=O)(=O)c1ccc(N=Nc2c(O)n(Cc3ccccc3)c3ccc(Cl)cc23)cc1 | 79.4%
33 | COc1cc(NS(=O)(=O)c2ccc(-c3cnc(C4CC4)o3)cc2)ccc1F | 33.6%
34 | O=S(=O)(Nc1ccc(Cl)c(C(F)(F)F)c1)c1ccc(-c2cnc(C3CC3)o2)cc1 | 12.8%
35 | O=C(N/N=C/c1ccc(Cl)cc1)c1[nH]c2ccc(Cl)cc2c1-c1ccccc1 | 73.9%
36 | O=C(/C=C/c1cccs1)Nc1ncc(Cc2ccccc2F)s1 | 23.8%
37 | C=CCc1c(O)c(C(=O)/C=C/c2ccccc2)c(OC)c2ccoc12 | 41.3%
38 | O=S(=O)(Nc1cc(Cl)ccc1Cl)c1ccc(-c2cnc(C3CC3)o2)cc1 | 28.7%
39 | CN(C)c1ccc(C(=O)OCCCCCCl)cc1 | 82%
